Source: PubChem BioAssay
Calls of active or inactive are those of the source. Unless noted, the rule behind the calls is not given here.

Key:
[1] = system: XIP peptide (Xip251-270) binding; test: small-molecule binders of XIP peptide, primary screen, biochemical, small-molecule microarray, fluorescence 635/667 nm, 0.1 µg/mL protein (AID 1182); conditions: fluorescent protein binding, 635 nm, higher = more signal, called active from +8 up or from −8 down
XIP peptide (Xip251-270) = test: small-molecule binders of XIP peptide, primary screen, biochemical, small-molecule microarray, fluorescence 635/667 nm, 0.5 µg/mL protein (AID 1183); conditions: small-molecule microarray binding, fluorescence 635 nm; higher = more signal
[2] = Plasmodium falciparum growth inhibition, primary screen, strain 3D7, DAPI fluorescence, 100 nL (AID 1184);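 note: parasites grown inside human red blood cells in medium with human serum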; conditions: P. falciparum 3D7 growth, 3 d, higher = more signal
[3] = biological target: Homeobox protein Hox-A13 (Mus musculus) (UniProt Q62424); test: inhibitors of HoxA13-DNA binding, primary screen, biochemical, fluorescence polarization, labeled oligonucleotide (AID 1185); conditions: 15 min, higher = more signal, called active from +8 up or from −8 down
Sequence of Homeobox protein Hox-A13 (Mus musculus) (Q62424 whole entry, looked up): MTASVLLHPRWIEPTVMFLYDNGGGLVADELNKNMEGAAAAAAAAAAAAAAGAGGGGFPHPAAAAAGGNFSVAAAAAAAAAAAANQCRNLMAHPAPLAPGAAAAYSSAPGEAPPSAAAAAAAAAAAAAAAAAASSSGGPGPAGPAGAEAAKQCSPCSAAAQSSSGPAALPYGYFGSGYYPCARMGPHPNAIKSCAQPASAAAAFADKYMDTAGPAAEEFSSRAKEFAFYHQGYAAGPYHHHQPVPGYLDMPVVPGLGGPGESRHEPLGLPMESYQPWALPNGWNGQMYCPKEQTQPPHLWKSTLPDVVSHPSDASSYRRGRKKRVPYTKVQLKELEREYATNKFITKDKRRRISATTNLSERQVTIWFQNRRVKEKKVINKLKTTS

[4] = inhibitors of hydroxyurea-induced Chk1 phosphorylation, primary screen, imaging, HeLa, phospho-Chk1 antibody, percent positive cells (AID 1186); conditions: hydroxyurea-induced phospho-Chk1 immunofluorescence imaging, higher = more signal
[5] = inhibitors of hydroxyurea-induced Chk1 phosphorylation, primary screen, imaging, HeLa, phospho-Chk1 nuclear intensity (AID 1187); conditions: hydroxyurea-induced phospho-Chk1 immunofluorescence imaging, higher = more signal

COc1ccc(CCNC(=O)[C@@]2(c3ccc([N+](=O)[O-])cc3)CC(=O)N(C(C)C)[C@@H]2c2ccc(CO)cc2)cc1
composite z-score [1]: 1.25 (inactive) | composite z-score (XIP peptide (Xip251-270)): -0.904 | z-score [2]: -0.303 | z-score [3]: -3.03 (inactive) | z-score [4]: -0.322 (inactive) | z-score [5]: -0.0259 (inactive)

O=C1c2ccccc2[C@@]2(Cc3ccccc3N(CC(F)(F)F)C2=O)[C@H](c2ccc(CO)cc2)N1C1CCCCC1
composite z-score [1]: 0.586 (inactive) | composite z-score (XIP peptide (Xip251-270)): 0.536 | z-score [2]: -0.361 | z-score [3]: 0.601 (inactive) | z-score [4]: -0.202 (inactive) | z-score [5]: -0.26 (inactive)

C=C(CCCC)C(=O)CC[C@@H](OC(=O)c1cccnc1)c1cccc(OCCO)c1
composite z-score [1]: 1.48 (inactive) | composite z-score (XIP peptide (Xip251-270)): 0.702 | z-score [2]: -2.81 | z-score [3]: -3.79 (inactive) | z-score [4]: -0.279 (inactive) | z-score [5]: -0.326 (inactive)

CCCC/C=C/[C@H]([C@@H](O)Cc1ccccc1)N(CC#Cc1ccccc1)Cc1ccccc1Br
composite z-score [1]: 0.227 (inactive) | composite z-score (XIP peptide (Xip251-270)): -1.26 | z-score [2]: -0.972 | z-score [3]: 0.453 (inactive) | z-score [4]: -0.138 (inactive) | z-score [5]: -0.0836 (inactive)

Cc1ccc(S[C@]2(C(=O)NCCCN(C)C)CC(=O)N(C3CCCCC3)[C@@H]2c2ccc(CO)cc2I)cc1
composite z-score [1]: -0.605 (inactive) | composite z-score (XIP peptide (Xip251-270)): -0.697 | z-score [2]: -1.65 | z-score [3]: 0.756 (inactive) | z-score [4]: -0.212 (inactive) | z-score [5]: -0.074 (inactive)

O=C1C2C=CC(C(O)C#Cc3ccccc3)N(Nc3ccccc3)C2C(=O)N1c1ccccc1 (configuration not stated)
composite z-score [1]: -0.115 (inactive) | composite z-score (XIP peptide (Xip251-270)): 0.176 | z-score [2]: 0.801 | z-score [3]: -4.05 (inactive) | z-score [4]: -0.0484 (inactive) | z-score [5]: -0.217 (inactive)

COC(=O)[C@@]1(Cc2ccccc2CN=[N+]=[N-])N=C(c2ccc(OCCCO)cc2)O[C@H]1c1ccccc1N=[N+]=[N-]
composite z-score [1]: 0.413 (inactive) | composite z-score (XIP peptide (Xip251-270)): 0.653 | z-score [2]: -1.94 | z-score [3]: 0.683 (inactive) | z-score [4]: 0.0586 (inactive) | z-score [5]: 0.0586 (inactive)

C=CC[C@]1(C(N)=O)N=C(c2ccc(OCCCO)cc2)O[C@H]1c1ccccc1CN=[N+]=[N-]
composite z-score [1]: 0.914 (inactive) | composite z-score (XIP peptide (Xip251-270)): -0.313 | z-score [2]: -2.04 | z-score [3]: -2.82 (inactive) | z-score [4]: -0.273 (inactive) | z-score [5]: 0.168 (inactive)

O=C1OCCC/C=C\[C@H]2OC34C=CCN(CCN5CCOCC5)C(=O)[C@H]3N(CCCCCO)C(=O)[C@@H]4C12 (some centres not stated)
composite z-score [1]: 0.853 (inactive) | composite z-score (XIP peptide (Xip251-270)): -0.733 | z-score [2]: 1.82 | z-score [3]: -4.6 (inactive) | z-score [4]: 0.564 (inactive) | z-score [5]: 0.292 (inactive)

COCCOC(=O)N1C(=O)[C@@]2(c3cc(C#CCCO)ccc31)[C@H](C(=O)N1CCCCCCC1)[C@H]1C(=O)O[C@H](c3ccccc3)[C@H](c3ccccc3)N1[C@@H]2c1ccc(O)cc1
composite z-score [1]: 1.48 (inactive) | composite z-score (XIP peptide (Xip251-270)): 0.63 | z-score [2]: -0.303 | z-score [3]: -0.579 (inactive) | z-score [4]: -0.424 (inactive) | z-score [5]: -0.457 (inactive)

C=CC[C@]1(C(=O)OC)N=C(c2ccc(OCCCO)cc2)O[C@H]1c1ccccc1CN=[N+]=[N-]
composite z-score [1]: -0.127 (inactive) | composite z-score (XIP peptide (Xip251-270)): -0.239 | z-score [2]: -2.35 | z-score [3]: -1.99 (inactive) | z-score [4]: -0.0854 (inactive) | z-score [5]: 0.137 (inactive)

C[C@]1(C(=O)NCCN2CCOCC2)c2ccccc2C(=O)N(Cc2ccccc2)[C@H]1c1ccc(CO)cc1
composite z-score [1]: 0.946 (inactive) | composite z-score (XIP peptide (Xip251-270)): 0.78 | z-score [2]: -1.22 | z-score [3]: -3.99 (inactive) | z-score [4]: 0.0553 (inactive) | z-score [5]: 0.0648 (inactive)

CO[C@H]1O[C@H](CO)[C@@H](OC(=O)Nc2ccc3c(c2)OCO3)[C@H](OC(=O)Nc2ccccc2)[C@@H]1OC(=O)Nc1ccccc1
composite z-score [1]: 1.06 (inactive) | composite z-score (XIP peptide (Xip251-270)): 0.649 | z-score [2]: -1.76 | z-score [3]: -5.39 (inactive) | z-score [4]: 0.171 (inactive) | z-score [5]: 0.889 (inactive)

Cc1ccc(N2C(=O)c3ccccc3[C@@H](C(=O)NCC(F)(F)F)[C@@H]2c2ccc(CO)cc2)nc1
composite z-score [1]: -0.118 (inactive) | composite z-score (XIP peptide (Xip251-270)): -0.138 | z-score [2]: -0.0188 | z-score [3]: -0.71 (inactive) | z-score [4]: -0.0128 (inactive) | z-score [5]: 0.171 (inactive)

COc1ccc([Si](C)(C)[C@H]2[C@H](CCO)O[C@@]3(C(=O)N(Cc4ccccc4)c4ccc(N5C(=O)c6cccc7cccc5c67)cc43)[C@@H]2C)cc1
composite z-score [1]: 1.25 (inactive) | composite z-score (XIP peptide (Xip251-270)): 0.353 | z-score [2]: -2.48 | z-score [3]: 0.2 (inactive) | z-score [4]: -1.01 (inactive) | z-score [5]: -0.207 (inactive)

COc1ccc([Si](C)(C)[C@H]2[C@H](CC(=O)N3Cc4ccccc4C[C@H]3CO)O[C@@]3(C(=O)N(Cc4cccc(N5CCOC5=O)c4)c4ccccc43)[C@@H]2C)cc1
composite z-score [1]: 0.873 (inactive) | composite z-score (XIP peptide (Xip251-270)): 0.625 | z-score [2]: -1.55 | z-score [3]: -3.02 (inactive) | z-score [4]: -0.958 (inactive) | z-score [5]: -0.191 (inactive)

O=C1C[C@@](C(=O)NC2CC2)(c2ccc([N+](=O)[O-])cc2)[C@@H](c2ccc(CO)cc2I)N1CC12CC3CC(CC(C3)C1)C2
composite z-score [1]: 0.479 (inactive) | composite z-score (XIP peptide (Xip251-270)): 0.687 | z-score [2]: -1.29 | z-score [3]: -3.64 (inactive) | z-score [4]: -0.174 (inactive) | z-score [5]: -0.372 (inactive)

C=CCNC(=O)[C@H]1[C@@H]2C(=O)O[C@@H](c3ccccc3)[C@@H](c3ccccc3)N2[C@@H](c2ccccc2OCCO)[C@]12C(=O)N(C(=O)OCCOC)c1ccc(C#CCNC(N)=O)cc12
composite z-score [1]: 0.854 (inactive) | composite z-score (XIP peptide (Xip251-270)): 0.822 | z-score [2]: -1.87 | z-score [3]: -1.33 (inactive) | z-score [4]: -0.267 (inactive) | z-score [5]: -0.261 (inactive)

[N-]=[N+]=NCc1ccccc1C[C@@]1(C(=O)O)N=C(c2ccc(OCCCO)cc2)O[C@@H]1c1ccccc1N=[N+]=[N-]
composite z-score [1]: -0.321 (inactive) | composite z-score (XIP peptide (Xip251-270)): 0.908 | z-score [2]: -2.15 | z-score [3]: -4.16 (inactive) | z-score [4]: -1.08 (inactive) | z-score [5]: -0.884 (inactive)

COc1ccc(CCN2C(=O)[C@@]3(c4ccc([N+](=O)[O-])cc4)CC(=O)N(CC45CC6CC(CC(C6)C4)C5)[C@@H]3c3ccc(CO)cc32)cc1
composite z-score [1]: -0.038 (inactive) | composite z-score (XIP peptide (Xip251-270)): 0.93 | z-score [2]: -1.07 | z-score [3]: -2.14 (inactive) | z-score [4]: 0.33 (inactive) | z-score [5]: 0.522 (inactive)

CN(C)C(=O)[C@@]1(Cc2ccccc2N=[N+]=[N-])N=C(c2ccc(OCCCO)cc2)O[C@H]1c1ccccc1CN=[N+]=[N-]
composite z-score [1]: 0.0857 (inactive) | composite z-score (XIP peptide (Xip251-270)): 0.896 | z-score [2]: -2.25 | z-score [3]: -1.82 (inactive) | z-score [4]: -0.554 (inactive) | z-score [5]: -0.339 (inactive)

[N-]=[N+]=NCc1ccccc1[C@H]1OC(c2ccc(OCCCO)cc2)=N[C@@]1(Cc1ccccc1N=[N+]=[N-])C(=O)NCc1ccccc1
composite z-score [1]: 0.0116 (inactive) | composite z-score (XIP peptide (Xip251-270)): 0.649 | z-score [2]: -2.49 | z-score [3]: -1.23 (inactive) | z-score [4]: -0.0872 (inactive) | z-score [5]: -0.747 (inactive)
